Measurements as given in PubChem BioAssay (NCATS).
Records with an inconclusive call do not appear. Calls of active or inactive are those of the source. Unless noted, the call rests on the fitted dose curve; in most records, active means well fitted curve in either direction with a large enough effect (not every such curve was filed as active); inconclusive means small, poorly fitted or top-dose-only effect, or another doubt; inactive means flat fitted curve, though single readings scatter.

How the values were obtained:
[1] = molecular target: Lysosomal acid glucosylceramidase (Homo sapiens) (UniProt P04062); test: Glucocerebrosidase-p2 (AID 348; in the data active means potency below about 10 µM; further: potency means the concentration at half of the fitted maximal effect); conditions: purified GBA, blue fluorogenic substrate, 40 min
Summary of the method: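 Compounds titrated from 0.6 nM upwards against 0.2 nM enzyme in pH 5.9 citric acid/KH2PO4, taurocholate, tween-20; blue fluorogenic substrate 80 uM, 40 min room temperature, stopped and read Ex 365/Em 440 for AC50.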

[2] = AP1 Signaling Pathway (AID 357); conditions: ME-180 AP-1-bla reporter, EGF-induced, beta-lactamase ratio, 5 h; at 7.69 µM (top of the series) unless noted;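 further: ME-180 reporter cells stimulated with EGF at its EC50 level; on the % scale 0 is the no-effect control and ±100 the full control effect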
Summary of the method: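 Modulation of EGF-driven AP-1 transcription was assessed with a beta-lactamase reporter in ME-180 cells. Compound and EC50 EGF were co-incubated 5 hours at 37 °C before 2.5-hour CCF4 loading at room temperature and dual-emission reading.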

[3] = molecular target: Cytochrome P450 1A2 (Homo sapiens) (UniProt P05177); test: p450-cyp1a2 (AID 410; calls by dose curve; further: potency means the concentration at half of the fitted maximal effect;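 on activity change, negative = inhibition: -100% = full effect of reference inhibitor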); conditions: recombinant CYP1A2, luciferin-ME demethylation, luminescence; series mostly up to 57 µM
Summary of the method: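 Inhibition was calculated relative to 57 uM furafylline (full inhibition). The reaction used human CYP1A2 at 20nM with Luciferin-ME at its Km, 100uM, driven by an NADPH-regenerating system for 60 min at room temperature.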

[4] = NFAT Signaling Pathway (AID 444); conditions: Jurkat NFAT-bla M1, carbachol, beta-lactamase ratio, 5 h; at 7.69 µM (top of the series) unless noted;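 further: carbachol stimulus at about its EC50 of 1 µM final; on the % scale 0 is the no-effect control and ±100 the full control effect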
Summary of the method: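 Read-out: CCF4 FRET ratio (460 nm/530 nm) after 1 h RT dye loading, used for %activity and AC50 from titration series. Cells: Jurkat NFAT-β-lactamase/M1 line, treated with compound plus 1 uM carbachol for 5 h, 37 °C.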

[5] = Stat Signaling Pathway (AID 446); conditions: ME-180 SIE beta-lactamase reporter, IL-6 stimulated, 5 h; at 7.69 µM (top of the series) unless noted;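 further: ME-180 cervical cancer cells given 40 pM IL-6 alongside compound; SIE-controlled beta-lactamase reporter measured as 460/530 nm FRET emission ratio; on the % scale 0 is the no-effect control and ±100 the full control effect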
Summary of the method: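 Reporter line: ME-180 cervical carcinoma, SIE-beta-lactamase. Treatment: compound with 40 pM IL-6, 5 hrs, 37 C, in low-serum OPTI-MEM with 10 mM HEPES pH 7.3. Detection: 460/530 nm fluorescence.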

[6] = molecular target: Glucocorticoid receptor (Homo sapiens) (UniProt P04150); test: GR-EFC Redistribution (AID 451; calls by dose curve; further: potency means the concentration at half of the fitted maximal effect); conditions: CHO-K1 GR-EFC translocation, beta-gal luminescence, 2 h
Summary of the method: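 Translocation of GR-ED fusion to nuclear EA restores b-gal, read by luminescence after 1 h room-temperature detection. Engineered CHO-K1 biosensor cells, 1,000/well, exposed 2 h at 37 C to titrations up to 46 uM final.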

[7] = molecular target: Mitogen-activated protein kinase 10 (Mus musculus) (UniProt Q61831); test: JNK3 AlphaScreen Assay (AID 530); conditions: JNK3 lysate, c-Jun phosphorylation; series mostly up to 57.1 µM;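 further: kinase came from lysate of stimulated human HepG2 cells; signal reports phosphorylation of biotinylated GST-cJun 1-79 at Ser73 with 10 µM ATP; on the % scale 0 is the no-effect control and ±100 the full control effect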
Summary of the method: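 Room-temperature AlphaScreen kinase assay; pre-activated HepG2 lysate as JNK3 source, biotin-GST-cJun(1-79) substrate, 10 uM ATP, compound 15 min preincubation.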

[8] = molecular target: 3',5'-cyclic-AMP phosphodiesterase 4B (Homo sapiens) (UniProt Q07343); test: qHTS Assay for Inhibitors of PDE-IV (AID 607; active means well fitted activation curve with a large enough effect in the main read-out, with a control signal flat, not every such curve was filed as active; further: % of control where 0% means no effect); conditions: HEK293 ACTOne CNG channel cells, membrane potential fluorescence; series mostly up to 22.9 µM
Summary of the method: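 Cell-based read-out of cAMP via a modified cyclic nucleotide-gated channel and membrane potential dye (535/590 nm) in HEK293 cells expressing PDE4 endogenously. Compounds tested up to 22.9 uM final; 100 uM RO 20-1724 reference.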

[9] = qHTS Assay for Lipid Storage Modulators (AID 1519; calls by dose curve); conditions: Drosophila S3 cells, BODIPY lipid droplet/cell ratio, laser cytometry, cells loaded with oleic acid; for activity change, negative = inhibition: at 57.5 µM (top of the series)
Summary of the method: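 Cells seeded at 5,000 per well were treated with compounds over a concentration series and loaded with oleic acid (400 uM, as added). Lipid droplet fluorescence (488 nm excitation, 500-530 nm channel) was read by laser-scanning cytometry and normalized to 20 uM Triacsin C.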

[10] = Primary qHTS for small molecule stabilizers of the endoplasmic reticulum resident proteome: Secreted ER Calcium Modulated Protein (SERCaMP) assay (AID 1508630; active means well fitted inhibition curve with a large enough effect; further: on the % scale 0 is the no-effect control and ±100 the full control effect); conditions: SH-SY5Y GLuc-SERCaMP (Gaussia luciferase released on ER calcium loss) secretion, thapsigargin, luminescence; series mostly up to 38.4 µM
Summary of the method: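 GLuc-SERCaMP-expressing SH-SY5Y cells, pretreated 16 h with compound, are challenged with thapsigargin to empty ER calcium stores; after 4 h, coelenterazine is added directly to the medium and luminescence is imaged.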

[11] = molecular target: Cytochrome P450 2C9 (Homo sapiens) (UniProt P11712); test: qHTS Assay for Inhibitors and Substrates of Cytochrome P450 2C9 (AID 883; active means well fitted inhibition curve with a large enough effect; further: on the % scale 0 is the no-effect control and ±100 the full control effect; nearly all actives have a fitted effect of over 60% in size); conditions: recombinant CYP2C9, luciferin-H luminescence, 60 min; series mostly up to 57.1 µM
Summary of the method: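 Inhibition of CYP2C9 is scored as loss of luminescence, with 57uM sulphaphenazole defining 100% inhibition. Substrate Luciferin-H is used at 100uM, equal to its KM; enzyme at 10nM in 25mM KPO4, 60 min at 37C with NADPH regeneration.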

[12] = measured here: cell count channel max response
[13] = measured here: lipid channel max response

Sequence of Lysosomal acid glucosylceramidase (Homo sapiens) (P04062 whole entry, looked up): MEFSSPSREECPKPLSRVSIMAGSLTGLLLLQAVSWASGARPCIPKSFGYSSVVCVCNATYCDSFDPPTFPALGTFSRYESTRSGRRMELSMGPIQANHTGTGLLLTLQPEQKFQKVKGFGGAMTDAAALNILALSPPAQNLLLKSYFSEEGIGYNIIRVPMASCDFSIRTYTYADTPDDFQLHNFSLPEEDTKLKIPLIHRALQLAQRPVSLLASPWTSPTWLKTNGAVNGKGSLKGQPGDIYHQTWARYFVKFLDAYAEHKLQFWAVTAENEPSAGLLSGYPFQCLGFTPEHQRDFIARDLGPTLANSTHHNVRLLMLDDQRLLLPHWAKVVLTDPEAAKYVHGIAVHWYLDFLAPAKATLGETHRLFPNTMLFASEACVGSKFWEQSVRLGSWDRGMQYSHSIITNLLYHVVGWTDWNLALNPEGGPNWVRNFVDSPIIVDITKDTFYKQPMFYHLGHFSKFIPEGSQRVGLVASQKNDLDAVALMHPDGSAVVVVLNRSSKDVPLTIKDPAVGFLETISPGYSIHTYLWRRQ
Sequence of Glucocorticoid receptor (Homo sapiens) (P04150 whole entry, looked up, the tested form may be a part): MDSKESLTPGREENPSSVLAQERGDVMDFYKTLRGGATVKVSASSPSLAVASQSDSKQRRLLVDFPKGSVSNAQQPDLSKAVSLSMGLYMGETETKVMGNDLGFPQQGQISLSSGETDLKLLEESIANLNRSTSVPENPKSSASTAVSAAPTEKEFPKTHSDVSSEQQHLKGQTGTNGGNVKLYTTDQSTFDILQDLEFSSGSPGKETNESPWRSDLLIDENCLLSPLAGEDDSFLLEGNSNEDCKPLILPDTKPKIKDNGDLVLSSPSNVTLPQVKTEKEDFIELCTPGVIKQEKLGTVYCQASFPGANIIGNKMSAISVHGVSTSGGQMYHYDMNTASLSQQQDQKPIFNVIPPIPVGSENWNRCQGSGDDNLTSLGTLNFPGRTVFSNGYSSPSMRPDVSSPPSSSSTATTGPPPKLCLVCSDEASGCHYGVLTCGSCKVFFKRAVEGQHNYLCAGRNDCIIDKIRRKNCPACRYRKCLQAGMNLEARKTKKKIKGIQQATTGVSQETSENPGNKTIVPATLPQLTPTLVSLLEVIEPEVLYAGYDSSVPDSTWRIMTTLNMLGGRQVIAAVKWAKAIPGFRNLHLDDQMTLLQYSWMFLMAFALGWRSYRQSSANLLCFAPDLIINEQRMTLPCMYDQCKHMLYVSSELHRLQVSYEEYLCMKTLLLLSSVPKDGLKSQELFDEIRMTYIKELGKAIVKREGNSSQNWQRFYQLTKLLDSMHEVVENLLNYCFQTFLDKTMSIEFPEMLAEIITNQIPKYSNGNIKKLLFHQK
Sequence of Cytochrome P450 1A2 (Homo sapiens) (P05177 whole entry, looked up): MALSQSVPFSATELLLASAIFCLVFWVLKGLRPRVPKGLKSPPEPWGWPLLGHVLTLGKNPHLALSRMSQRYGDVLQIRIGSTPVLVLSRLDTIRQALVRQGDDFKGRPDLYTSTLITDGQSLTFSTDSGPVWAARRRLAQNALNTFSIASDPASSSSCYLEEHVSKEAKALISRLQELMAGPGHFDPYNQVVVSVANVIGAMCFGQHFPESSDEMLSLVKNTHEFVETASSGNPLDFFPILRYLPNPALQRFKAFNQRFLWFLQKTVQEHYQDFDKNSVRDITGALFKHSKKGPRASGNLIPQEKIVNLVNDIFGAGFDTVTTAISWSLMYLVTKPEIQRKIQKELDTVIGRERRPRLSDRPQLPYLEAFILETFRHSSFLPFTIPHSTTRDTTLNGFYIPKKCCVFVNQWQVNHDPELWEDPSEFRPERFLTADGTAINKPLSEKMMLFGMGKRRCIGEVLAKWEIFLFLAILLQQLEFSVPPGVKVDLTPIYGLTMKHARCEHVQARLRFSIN
Sequence of 3',5'-cyclic-AMP phosphodiesterase 4B (Homo sapiens) (Q07343 whole entry, looked up): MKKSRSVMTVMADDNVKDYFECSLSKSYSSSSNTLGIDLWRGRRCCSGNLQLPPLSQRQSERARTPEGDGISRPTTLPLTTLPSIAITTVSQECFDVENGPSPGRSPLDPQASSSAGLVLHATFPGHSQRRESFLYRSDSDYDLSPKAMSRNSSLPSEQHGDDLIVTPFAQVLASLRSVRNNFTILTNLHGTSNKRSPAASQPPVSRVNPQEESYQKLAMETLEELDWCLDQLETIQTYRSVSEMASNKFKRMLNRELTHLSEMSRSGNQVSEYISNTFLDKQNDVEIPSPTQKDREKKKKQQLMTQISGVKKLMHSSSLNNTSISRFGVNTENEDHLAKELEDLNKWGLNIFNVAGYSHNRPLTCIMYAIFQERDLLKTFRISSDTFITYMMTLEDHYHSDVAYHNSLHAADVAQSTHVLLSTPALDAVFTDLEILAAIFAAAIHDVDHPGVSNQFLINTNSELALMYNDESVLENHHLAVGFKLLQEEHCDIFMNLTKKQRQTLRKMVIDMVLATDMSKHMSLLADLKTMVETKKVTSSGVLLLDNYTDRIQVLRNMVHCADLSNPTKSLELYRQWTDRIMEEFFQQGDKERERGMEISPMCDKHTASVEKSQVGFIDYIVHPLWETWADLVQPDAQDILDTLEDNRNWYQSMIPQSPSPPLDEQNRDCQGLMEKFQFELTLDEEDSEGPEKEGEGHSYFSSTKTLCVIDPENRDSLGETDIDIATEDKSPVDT
Sequence of Cytochrome P450 2C9 (Homo sapiens) (P11712 whole entry, looked up): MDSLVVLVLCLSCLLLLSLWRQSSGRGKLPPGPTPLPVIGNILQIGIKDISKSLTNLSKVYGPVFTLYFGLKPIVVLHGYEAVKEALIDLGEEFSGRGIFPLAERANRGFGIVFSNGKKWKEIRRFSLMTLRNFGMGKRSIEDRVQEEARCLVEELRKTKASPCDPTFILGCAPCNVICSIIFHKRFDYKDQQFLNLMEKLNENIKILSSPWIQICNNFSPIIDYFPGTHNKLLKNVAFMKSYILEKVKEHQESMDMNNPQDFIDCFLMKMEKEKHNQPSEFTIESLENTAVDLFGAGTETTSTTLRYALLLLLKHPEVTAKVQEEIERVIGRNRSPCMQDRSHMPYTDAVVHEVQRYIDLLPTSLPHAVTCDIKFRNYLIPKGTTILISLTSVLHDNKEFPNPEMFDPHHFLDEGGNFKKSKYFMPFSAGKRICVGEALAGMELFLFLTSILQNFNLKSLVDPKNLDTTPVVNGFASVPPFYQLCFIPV

CC(=O)N1CCC2(CCN(Cc3ccncc3)CC2)CC1
Potency [1]: > 11.4 µM (inactive)
activity change, negative = inhibition [2]: 5.96% (inactive)
Potency [3]: inactive
activity change, negative = inhibition [4]: -0.25% (inactive)
activity, negative = inhibition [5]: -6.6% (inactive)
Potency [6]: > 46 µM (inactive)
outcome [7]: inactive
Potency [8]: inactive
activity change, negative = inhibition [9]: 2.82% (inactive)
max response [9, 12]: 7.01%
max response [9, 13]: 14.4%
Potency [10]: inactive

CN1CC[C@@]2(CCCN(C(=O)c3cccc(F)c3)C2)C1
Potency [1]: > 11.4 µM (inactive)
activity change, negative = inhibition [2]: -5.96% (inactive)
Potency [3]: inactive
activity change, negative = inhibition [4]: -2.53% (inactive)
activity, negative = inhibition [5]: -8.35% (inactive)
Potency [6]: > 46 µM (inactive)
outcome [7]: inactive
Potency [8]: inactive
activity change, negative = inhibition [9]: 3.45% (inactive)
max response [9, 12]: 3.46%
max response [9, 13]: 12.3%
Potency [10]: inactive

CN1CCC2(CC1)CCN(C(=O)c1cc(C(F)(F)F)cc(C(F)(F)F)c1)CC2
Potency [1]: > 11.4 µM (inactive)
activity change, negative = inhibition [2]: -8.71% (inactive)
Potency [3]: inactive
activity change, negative = inhibition [4]: -5.98% (inactive)
activity, negative = inhibition [5]: -2.34% (inactive)
Potency [6]: > 46 µM (inactive)
outcome [7]: inactive
Potency [8]: inactive
activity change, negative = inhibition [9]: 1.93% (inactive)
max response [9, 12]: -7.21%
max response [9, 13]: -4.06%
Potency [10]: inactive

O=C(c1ccncc1)N1CCC2(CC1)CN(c1ncccn1)C2
Potency [1]: > 11.4 µM (inactive)
activity change, negative = inhibition [2]: 7.49% (inactive)
Potency [3]: 6.31 µM (active)
activity change, negative = inhibition [4]: 6.22% (inactive)
activity, negative = inhibition [5]: -10.2% (inactive)
Potency [6]: > 46 µM (inactive)
outcome [7]: inactive
Potency [8]: inactive
activity change, negative = inhibition [9]: 0.437% (inactive)
max response [9, 12]: 22.4%
max response [9, 13]: 23.6%
Potency [10]: inactive

CS(=O)(=O)N1CCC2(CCN(c3ccccc3)CC2)CC1
Potency [1]: > 11.4 µM (inactive)
activity change, negative = inhibition [2]: 0.201% (inactive)
Potency [3]: inactive
activity change, negative = inhibition [4]: -7.56% (inactive)
activity, negative = inhibition [5]: -0.282% (inactive)
Potency [6]: > 46 µM (inactive)
outcome [7]: inactive
Potency [8]: inactive
Potency [11]: inactive
activity change, negative = inhibition [9]: 5.49% (inactive)
max response [9, 12]: 20.7%
max response [9, 13]: 29.9%
Potency [10]: inactive

CC(C)NC(=O)N1CCC2(CC1)CCN(C(=O)c1ccco1)CC2
Potency [1]: > 11.4 µM (inactive)
activity change, negative = inhibition [2]: -2.03% (inactive)
Potency [3]: inactive
activity change, negative = inhibition [4]: 12% (inactive)
activity, negative = inhibition [5]: 8.93% (inactive)
Potency [6]: > 46 µM (inactive)
outcome [7]: inactive
Potency [8]: inactive
activity change, negative = inhibition [9]: 3.89% (inactive)
max response [9, 12]: 8.07%
max response [9, 13]: 11.7%
Potency [10]: inactive

O=C(c1csnn1)N1CCC2(CC1)CN(Cc1cc(C(F)(F)F)cc(C(F)(F)F)c1)C2
Potency [1]: > 11.4 µM (inactive)
activity change, negative = inhibition [2]: 15.8% (inactive)
Potency [3]: inactive
activity change, negative = inhibition [4]: -21.8% (inactive)
activity, negative = inhibition [5]: 3.59% (inactive)
Potency [6]: > 46 µM (inactive)
outcome [7]: inactive
Potency [8]: inactive
activity change, negative = inhibition [9]: -4.63% (inactive)
max response [9, 12]: 8.43%
max response [9, 13]: 5.85%
Potency [10]: inactive

CC(C)NC(=O)N1CC2(CCN(S(=O)(=O)c3ccccc3)CC2)C1
Potency [1]: > 11.4 µM (inactive)
activity change, negative = inhibition [2]: -9.04% (inactive)
Potency [3]: inactive
activity change, negative = inhibition [4]: 21.2% (inactive)
activity, negative = inhibition [5]: -0.15% (inactive)
Potency [6]: > 46 µM (inactive)
outcome [7]: inactive
Potency [8]: inactive
activity change, negative = inhibition [9]: -7.9% (inactive)
max response [9, 12]: 3.88%
max response [9, 13]: -2.51%
Potency [10]: inactive

O=C(c1ccncc1)N1CCC2(CC1)CCN(c1ccccc1)CC2
Potency [1]: > 11.4 µM (inactive)
activity change, negative = inhibition [2]: -1.33% (inactive)
Potency [3]: inactive
activity change, negative = inhibition [4]: 12.8% (inactive)
activity, negative = inhibition [5]: -1.17% (inactive)
Potency [6]: > 46 µM (inactive)
outcome [7]: inactive
Potency [8]: inactive
activity change, negative = inhibition [9]: 2.16% (inactive)
max response [9, 12]: 0.126%
max response [9, 13]: 6.62%
Potency [10]: inactive
